Experimental data: PubChem BioAssay

test: probe aLefty2 binding to arrayed compounds – biochemical, biotinylated probe, 635/667 nm fluorescence, primary screen (AID 1094); settings: small-molecule microarray, higher = more signal;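 further: score merges spot fluorescence near 667 nm with spot signal-to-noise ratio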

| Compound | composite z-score |
| --- | --- |
| CC1CC/C=C\[C@H]2OC34C=CCN(c5ccc6ccccc6c5)C(=O)[C@H]3N(C(CO)C(C)C)C(=O)[C@@H]4C2C(=O)O1 (stereo not given in full) | -0.0313 |
| COCCOC(=O)N1C(=O)[C@@]2(c3cc(C#CCC(C(=O)OC)C(=O)OC)ccc31)[C@H](c1ccc(OCCO)cc1)N1[C@H](c3ccccc3)[C@H](c3ccccc3)OC(=O)[C@H]1[C@@H]2C(=O)N1CCN(c2ncccn2)CC1 | 0.0112 |
| CCOC(=O)[C@H]1C/C=C/C[C@H](C(=O)OCC)C(=O)O[C@H]2[C@@H](OC)O[C@H](CO)[C@@H](OC(=O)Nc3ccc(OC)cc3)[C@@H]2OC1=O | 0.217 |
| O=C1O[C@@H](c2ccccc2)[C@@H](c2ccccc2)N2[C@@H](c3ccc(O)cc3)[C@]3(C(=O)Nc4ccc(C#CC5=CCCCC5)cc43)[C@@H](C(=O)N3CCN(c4ncccn4)CC3)[C@H]12 | 0.517 |
| CCCCN1CC=CC23O[C@@H]4/C=C\CCC(C)OC(=O)C4[C@H]2C(=O)N(CCCCCCO)[C@@H]3C1=O (stereo not given in full) | -0.212 |
| CCOC(=O)C[C@H]1[C@H](OC(=O)c2ccc(-c3ccccc3)cc2)[C@@H](NC(=O)c2ccc3ccccc3n2)c2cc(OCCCO)ccc2N1C(=O)c1ccccc1 | -0.171 |
| COc1ccc(NN2C(C(O)c3ccccn3)C=CC3C(=O)N(C4CCCCC4)C(=O)C32)cc1 (stereo not given) | 0.282 |
| COc1cc(OC)c(C(O)C2C=CC3C(=O)N(c4ccccc4)C(=O)C3N2Nc2ccc(C#N)cc2)cc1Br (stereo not given) | 0.929 |
| COc1ccc([Si](C)(C)[C@H]2[C@H](CCn3cc([C@H](O)c4ccccc4)nn3)O[C@@]3(C(=O)N(Cc4ccc(N5CCOC5=O)cc4)c4ccccc43)[C@@H]2C)cc1 | -0.0713 |
| CCCCC(CC)C(O)C1C=CC2C(=O)N(c3ccccc3)C(=O)C2N1Nc1ccc([N+](=O)[O-])cc1 (stereo not given) | 0.0958 |
